# Values joined by “and” are separate entries in the source; they are usually repeats but may differ in a detail not shown here. Equal entries are not always repeated. This is part of a sample that, as a whole, favours compounds with a hit. Of some 83,000 tested, about 20% had one in any assay.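 Each cell line was grown in a 96-well plate and treated with one concentration of compound for 48 hours. Values below 10 were considered active.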 Active and inactive are the calls of the source.
# What was measured:
# Experiment in all cases: NCI-60 one-dose screen, 48 h (100 = growth as untreated, 0 = no growth, -100 = all killed)
# Conditions in all cases: 10 µM unless noted
# T-47D breast = tested on: T-47D breast
# BT-549 breast = tested on: BT-549 breast
# MDA-MB-435 melanoma = tested on: MDA-MB-435 melanoma
# SW-620 colon = tested on: SW-620 colon
# MCF7 breast = tested on: MCF7 breast
# HCT-116 colon = tested on: HCT-116 colon
# HCC-2998 colon = tested on: HCC-2998 colon
# KM12 colon = tested on: KM12 colon
SMILES,growth (T-47D breast),growth (BT-549 breast),growth (MDA-MB-435 melanoma),growth (SW-620 colon),growth (MCF7 breast),growth (HCT-116 colon),growth (HCC-2998 colon),growth (KM12 colon)
CCC/C(=N/NC(N)=O)c1ccco1,72.6% (inactive),97.4% (inactive),106% (inactive),102% (inactive),92.1% (inactive),99.7% (inactive),104% (inactive),103% (inactive)
COc1ccc(/C=N/NC(N)=S)cc1,85.6% (inactive),104% (inactive),100% (inactive),125% (inactive),103% (inactive),89.3% (inactive),90.7% (inactive),119% (inactive)
O=C1CCC(=O)N1CC1CC2CCC1C2 (stereo not given),100% (inactive) and 79.2% (inactive),90.1% (inactive),93.3% (inactive) and 95.9% (inactive),104% (inactive) and 100% (inactive),99% (inactive) and 95.9% (inactive),106% (inactive) and 90.5% (inactive),106% (inactive),107% (inactive) and 100% (inactive)
CCCCOC1NC(=O)NC(=O)C1(F)C(=O)OCC (stereo not given),80.5% (inactive) and 74.7% (inactive),57.3% (inactive) and 59.5% (inactive),56.9% (inactive) and 53.4% (inactive),94.6% (inactive) and 76.7% (inactive),46.6% (inactive) and 27.8% (inactive),64.5% (inactive) and 43.6% (inactive),45.5% (inactive) and 26.1% (inactive),60.2% (inactive) and 49.4% (inactive)
Cc1ccc(NC(=S)N/C=C(\c2ccccc2)S(=O)Cc2ccccc2)c(C)c1 (stereo not given),77.4% (inactive),99.3% (inactive),97.9% (inactive),98% (inactive),90.3% (inactive),100% (inactive),105% (inactive),102% (inactive)
CC(=O)c1cccc(OC(=O)c2ccccc2)c1,102% (inactive),120% (inactive),117% (inactive),106% (inactive),85.2% (inactive),90.1% (inactive),101% (inactive),110% (inactive)
S=c1ccc2ccccc2[nH]1,90.1% (inactive) and 91.2% (inactive),100% (inactive) and 104% (inactive),110% (inactive) and 104% (inactive),106% (inactive) and 104% (inactive),99.5% (inactive) and 103% (inactive),95.9% (inactive) and 102% (inactive),111% (inactive) and 107% (inactive),106% (inactive) and 103% (inactive)
O=C(O)COc1ccccc1F,107% (inactive),108% (inactive),108% (inactive),104% (inactive),107% (inactive),95.5% (inactive),111% (inactive),104% (inactive)
OCCSc1ccc(Cl)cc1,101% (inactive) and 72.3% (inactive),111% (inactive) and 94.7% (inactive),103% (inactive) and 106% (inactive),104% (inactive),106% (inactive) and 89.3% (inactive),110% (inactive) and 94.4% (inactive),106% (inactive) and 108% (inactive),117% (inactive) and 102% (inactive)
CC1=CC(=O)C=CC1=Nc1ccc(N(C)C)cc1,69.1% (inactive) and -24.8% (active),79% (inactive) and 27.8% (inactive),59.4% (inactive) and 6.47% (active),105% (inactive),89.9% (inactive) and 6.86% (active),84.3% (inactive) and 2.64% (active),98.4% (inactive) and 59.1% (inactive),83.4% (inactive) and 25.2% (inactive)
CC(CN(C)C)CN1c2ccccc2Sc2ccccc21 (stereo not given),79.4% (inactive) and 88.3% (inactive),79% (inactive) and 91.8% (inactive) and 80.2% (inactive),76.3% (inactive) and 85% (inactive) and 75.7% (inactive),86.9% (inactive) and 83.8% (inactive) and 88.8% (inactive),88.2% (inactive) and 94.2% (inactive) and 82.2% (inactive),59.3% (inactive) and 63.9% (inactive) and 94.9% (inactive),78.4% (inactive) and 97.8% (inactive) and 83.4% (inactive),95.4% (inactive) and 104% (inactive) and 89.5% (inactive)
Cc1cc(NC(=O)NC(=O)c2ccccc2N(C)C)ccc1Oc1ncc(Br)cn1,36.2% (inactive) and 52.2% (inactive),17.5% (inactive) and 39.1% (inactive),-27.4% (active) and 6.67% (active),28.4% (inactive) and 33.9% (inactive),16.5% (inactive) and 16.9% (inactive),17% (inactive) and 21.8% (inactive),1.35% (active) and 50.4% (inactive),15.3% (inactive) and 32.1% (inactive)
CNc1ccc(Cl)cc1S(=O)(=O)c1ccccc1[N+](=O)[O-],85.5% (inactive) and 69.2% (inactive),79.5% (inactive) and 86.9% (inactive),49.6% (inactive) and 6.48% (active),108% (inactive) and 105% (inactive),94.3% (inactive) and 89.9% (inactive),107% (inactive) and 90.2% (inactive),109% (inactive),75% (inactive) and 95.3% (inactive)
N#Cc1ccc(/C=C/C(=O)c2ccccc2)cc1,88.3% (inactive) and 82.5% (inactive),98% (inactive) and 96.5% (inactive),84.4% (inactive) and 95.2% (inactive),19.1% (inactive) and 1.04% (active),3.73% (active) and 34.9% (inactive),-97.4% (active) and -60.8% (active),110% (inactive) and 7.47% (active),-47.9% (active) and 15.7% (inactive)
COC(=O)C(Cc1cn(C(C)=O)c2ccccc12)P(=O)(OC)OC (stereo not given),105% (inactive),105% (inactive),99.5% (inactive),99.5% (inactive),101% (inactive),96.4% (inactive),103% (inactive),99.2% (inactive)
NNC(=O)Nc1ccccc1,109% (inactive),104% (inactive),103% (inactive),101% (inactive),89.3% (inactive),101% (inactive),113% (inactive),99.1% (inactive)
CC(=O)Oc1cc(C(C)C)c(OCCN(C)C)cc1C,90% (inactive) and 86.2% (inactive),119% (inactive) and 100% (inactive),99.2% (inactive) and 99.4% (inactive),104% (inactive) and 100% (inactive),109% (inactive) and 95.7% (inactive),107% (inactive) and 102% (inactive),99.6% (inactive) and 113% (inactive),102% (inactive) and 110% (inactive)
O=c1[nH]c(=S)[nH]n1C(=S)n1[nH]c(=S)[nH]c1=O,92% (inactive),108% (inactive),110% (inactive),98.5% (inactive),91.8% (inactive),102% (inactive),99.6% (inactive),98.4% (inactive)
COC(=O)c1nc(=S)[nH]c(C(=O)OC)c1C(=O)c1ccccc1,107% (inactive),124% (inactive),107% (inactive),108% (inactive),94.2% (inactive),126% (inactive),116% (inactive),114% (inactive)
CC(O)CCNC(c1ccccc1)C(O)c1ccccc1 (stereo not given),99.2% (inactive),110% (inactive),112% (inactive),110% (inactive),99.9% (inactive),100% (inactive),111% (inactive),114% (inactive)
COc1cc(NCCCCCCCNC(C)C)c2nccc(C)c2c1,59.9% (inactive),85.7% (inactive) and 64.2% (inactive),93.9% (inactive) and 7.03% (active),98% (inactive) and 73% (inactive),-1.6% (active) and -9.72% (active),73.3% (inactive) and 50.4% (inactive),67.2% (inactive) and 61.5% (inactive),92.6% (inactive) and 73.1% (inactive)
O=C(c1ccccc1)C1(Br)CCCCC1,94.7% (inactive),105% (inactive),105% (inactive),105% (inactive),96% (inactive),104% (inactive),101% (inactive),104% (inactive)
CCc1ccccc1-n1[nH]c(C)c(C=N)c1=O,126% (inactive),108% (inactive),104% (inactive),106% (inactive),94.1% (inactive),120% (inactive),118% (inactive),102% (inactive)
CCOC(=N)c1ccc(C(=N)OCC)cc1,84% (inactive),98.2% (inactive),114% (inactive),119% (inactive),92.3% (inactive),96% (inactive),109% (inactive),105% (inactive)
Nc1ccccc1SC(CC(=O)c1ccccc1)c1cccc([N+](=O)[O-])c1 (stereo not given),88.3% (inactive) and 90% (inactive),103% (inactive) and 88.9% (inactive),102% (inactive) and 85.5% (inactive),14.1% (inactive) and 1.5% (active),19.3% (inactive) and 19% (inactive),-71.2% (active) and -58.6% (active),110% (inactive),73.9% (inactive)
